Measurements published in PubChem BioAssay (NCATS).
Inconclusive results are not listed. Unless noted, the call rests on the fitted dose curve; in most records, active means well fitted curve in either direction with a large enough effect (not every such curve was filed as active); inconclusive means small, poorly fitted or top-dose-only effect, or another doubt; inactive means flat fitted curve, though single readings scatter.

Columns and labels:
[1] = AP1 Signaling Pathway (AID 357); settings: ME-180 AP-1-bla reporter, EGF-induced, beta-lactamase ratio, 5 h; at 17.2 µM (top of the series) unless noted;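 further: ME-180 reporter cells stimulated with EGF at its EC50 level; on the % scale 0 is the no-effect control and ±100 the full control effect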
Method in brief: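 In this screen, ME-180 cells in Opti-MEM with 0.5% dialyzed FBS received EC50 EGF and compound titrations for 5 h. AP-1 reporter beta-lactamase was detected via CCF4 ratio, giving AC50 for positive and negative modulators.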

[2] = NFAT Signaling Pathway (AID 444); settings: Jurkat NFAT-bla M1, carbachol, beta-lactamase ratio, 5 h; at 17.2 µM (top of the series) unless noted;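 further: carbachol stimulus at about its EC50 of 1 µM final; on the % scale 0 is the no-effect control and ±100 the full control effect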
Method in brief: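 Read-out: CCF4 FRET ratio (460 nm/530 nm) after 1 h RT dye loading, used for %activity and AC50 from titration series. Cells: Jurkat NFAT-β-lactamase/M1 line, treated with compound plus 1 uM carbachol for 5 h, 37 °C.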

[3] = Stat Signaling Pathway (AID 446); settings: ME-180 (cervical carcinoma) SIE beta-lactamase reporter, IL-6 stimulated, 5 h; at 17.2 µM (top of the series) unless noted;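 further: ME-180 cervical cancer cells given 40 pM IL-6 alongside compound; SIE-controlled beta-lactamase reporter measured as 460/530 nm FRET emission ratio; on the % scale 0 is the no-effect control and ±100 the full control effect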
Method in brief: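 Emission at 460 and 530 nm (excitation 405 nm) reports SIE-controlled beta-lactamase in ME-180 cells. Cells received compound with 40 pM IL-6 for 5 hrs at 37 C; data scaled between 300 pM IL-6 and 125 nM JAK-inhibitor controls.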

[4] = molecular target: Glucocorticoid receptor (Homo sapiens) (UniProt P04150); assay: GR-GFP Redistribution (AID 450;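 active means compounds whose dose series gives a full or clear partial fitted curve of increased nuclear translocation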; further: potency means the concentration at half of the fitted maximal effect)
Chain of Glucocorticoid receptor (Homo sapiens) (P04150 whole entry, looked up): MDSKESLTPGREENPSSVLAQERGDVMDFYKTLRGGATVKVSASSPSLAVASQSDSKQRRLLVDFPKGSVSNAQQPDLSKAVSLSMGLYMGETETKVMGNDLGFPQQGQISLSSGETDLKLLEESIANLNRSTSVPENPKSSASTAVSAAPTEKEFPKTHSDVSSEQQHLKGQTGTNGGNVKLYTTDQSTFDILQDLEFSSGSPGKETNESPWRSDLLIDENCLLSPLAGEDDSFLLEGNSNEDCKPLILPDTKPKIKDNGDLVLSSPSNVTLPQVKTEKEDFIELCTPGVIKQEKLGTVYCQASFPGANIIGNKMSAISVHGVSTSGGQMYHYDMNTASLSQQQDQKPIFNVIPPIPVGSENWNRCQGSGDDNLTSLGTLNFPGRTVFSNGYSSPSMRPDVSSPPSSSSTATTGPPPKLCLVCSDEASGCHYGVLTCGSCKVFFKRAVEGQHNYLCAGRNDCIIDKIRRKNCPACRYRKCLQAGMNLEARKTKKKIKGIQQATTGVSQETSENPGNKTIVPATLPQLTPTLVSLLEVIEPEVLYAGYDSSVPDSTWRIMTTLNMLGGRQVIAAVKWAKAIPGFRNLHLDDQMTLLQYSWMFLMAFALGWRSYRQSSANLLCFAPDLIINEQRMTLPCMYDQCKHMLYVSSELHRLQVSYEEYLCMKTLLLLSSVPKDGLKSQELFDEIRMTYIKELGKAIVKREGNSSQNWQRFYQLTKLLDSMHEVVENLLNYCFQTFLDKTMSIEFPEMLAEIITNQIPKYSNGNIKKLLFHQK

Cc1ccc2[nH]c(CCN(C)C)c(CC#N)c2c1
inactive: activity change, negative = inhibition [1] 12.9% | activity change, negative = inhibition [2] 8.6% | activity, negative = inhibition [3] 5.44% | Potency [4] > 20.6 µM

COc1cccc(Cn2c(NCc3ccccn3)nc3c2c(=O)n(C)c(=O)n3C)c1
inactive: activity change, negative = inhibition [1] -10.2% | activity change, negative = inhibition [2] 7.02% | activity, negative = inhibition [3] -15.6% | Potency [4] > 20.6 µM

C=CCc1cccc(/C=N/c2ncn[nH]2)c1O
inactive: activity change, negative = inhibition [1] -5.91% | activity change, negative = inhibition [2] -19.8% | activity, negative = inhibition [3] 5.03% | Potency [4] > 20.6 µM

O=c1c2c3c(sc2n2cnnc2n1C1CCCCC1)CCC3
inactive: activity change, negative = inhibition [1] -5.1% | activity change, negative = inhibition [2] -1.53% | activity, negative = inhibition [3] 22.2% | Potency [4] > 20.6 µM

COC(=O)c1ccc(Nc2cc(C)nc(-c3ccccc3O)n2)cc1
inactive: activity change, negative = inhibition [1] 15.3% | activity change, negative = inhibition [2] -10.8% | activity, negative = inhibition [3] -5.42% | Potency [4] > 20.6 µM

COc1cccc(-c2nnc3sc(-c4ccco4)nn23)c1
inactive: activity change, negative = inhibition [1] -6.59% | activity change, negative = inhibition [2] 7.27% | activity, negative = inhibition [3] -1.01% | Potency [4] > 20.6 µM

O=C(NCC(F)(F)F)Nc1nnc(C(F)(F)F)s1
inactive: activity change, negative = inhibition [1] -9.88% | activity change, negative = inhibition [2] -2.8% | activity, negative = inhibition [3] -4.37% | Potency [4] > 20.6 µM

CCn1nc(NC(=O)c2ccco2)c2cc3ccccc3nc21
inactive: activity change, negative = inhibition [1] -5.14% | activity change, negative = inhibition [2] 5.58% | activity, negative = inhibition [3] -7.47% | Potency [4] > 20.6 µM

CC1CN(C2CCN(S(=O)(=O)c3ccc4ccccc4c3)CC2)CC(C)O1 (centres undefined)
inactive: activity change, negative = inhibition [1] -3.99% | activity change, negative = inhibition [2] -12.1% | activity, negative = inhibition [3] -8.2% | Potency [4] > 20.6 µM

COc1ccc(NCc2cc3ccccc3[nH]c2=O)cc1
inactive: activity change, negative = inhibition [1] -1.34% | activity change, negative = inhibition [2] -19.9% | activity, negative = inhibition [3] 1.46% | Potency [4] > 20.6 µM

CC1(C)Cc2c(sc3nc4n(c(=N)c23)CCC4)CO1
inactive: activity change, negative = inhibition [1] -5.14% | activity change, negative = inhibition [2] -4.64% | activity, negative = inhibition [3] 4.33% | Potency [4] > 20.6 µM

Cn1c(SCC(=O)NCc2ccccc2)nc2ccccc21
inactive: activity change, negative = inhibition [1] -0.959% | activity change, negative = inhibition [2] 1.73% | activity, negative = inhibition [3] 4.04% | Potency [4] > 20.6 µM

COC(=O)c1ccc(N2C(=O)CC(N3CCN(C(=O)c4ccco4)CC3)C2=O)cc1 (centres undefined)
inactive: activity change, negative = inhibition [1] 3.9% | activity change, negative = inhibition [2] -1.87% | activity, negative = inhibition [3] 0.889% | Potency [4] > 20.6 µM

Cc1cc2c(c(=O)o1)C(CC(C)C)C(C#N)=C(N)O2 (centres undefined)
inactive: activity change, negative = inhibition [1] 14.1% | activity change, negative = inhibition [2] 4.64% | activity, negative = inhibition [3] 1.38% | Potency [4] > 20.6 µM

C=CCN1C(=O)CC(C(=O)NC)SC1=Nc1ccc(C(=O)OCC)cc1 (centres undefined)
inactive: activity change, negative = inhibition [1] -3.69% | activity change, negative = inhibition [2] 16.7% | activity, negative = inhibition [3] -3.3% | Potency [4] > 20.6 µM

CC(C)c1nc2n[nH]c(N)c2c2c1CCCC2
inactive: activity change, negative = inhibition [1] -8.5% | activity change, negative = inhibition [2] 6.42% | activity, negative = inhibition [3] -2.14% | Potency [4] > 20.6 µM

CCOC(=O)c1cc2c(=O)n3ccccc3nc2n(Cc2ccccc2Cl)c1=N
inactive: activity change, negative = inhibition [1] -18.6% | activity change, negative = inhibition [2] 1.14% | activity, negative = inhibition [3] 2.43% | Potency [4] > 20.6 µM

CCOC(=O)C1=C(N)n2c(s/c(=C\c3ccco3)c2=O)=C(C(=O)OC(C)C)C1c1ccco1 (centres undefined)
inactive: activity change, negative = inhibition [1] 9.43% | activity change, negative = inhibition [2] -23.7% | activity, negative = inhibition [3] 4.26% | Potency [4] > 20.6 µM

CCCOc1cccc(C2/C(=C(/O)c3ccccc3)C(=O)C(=O)N2CCN(C)C)c1 (centres undefined)
inactive: activity change, negative = inhibition [1] 5.11% | activity change, negative = inhibition [2] 24.1% | activity, negative = inhibition [3] 0.936% | Potency [4] > 20.6 µM

O=C(NCc1ccco1)c1ccc(=O)[nH]n1
inactive: activity change, negative = inhibition [1] -6.2% | activity change, negative = inhibition [2] -1.91% | activity, negative = inhibition [3] -5.82% | Potency [4] > 20.6 µM

c1ccc(C2=Nn3c(nnc3-c3ccccn3)SC2)cc1
inactive: activity change, negative = inhibition [1] -4.27% | activity change, negative = inhibition [2] -8.45% | activity, negative = inhibition [3] 5.46% | Potency [4] > 20.6 µM

O=C(c1cc(N2CCCCC2)nc2ccccc12)N1CCOCC1
inactive: activity change, negative = inhibition [1] -15.6% | activity change, negative = inhibition [2] -13.8% | activity, negative = inhibition [3] 4.94% | Potency [4] > 20.6 µM

O=c1[nH]cnc2cc(-c3ccccc3)sc12
inactive: activity change, negative = inhibition [1] -9.08% | activity change, negative = inhibition [2] 3.27% | activity, negative = inhibition [3] 9.54% | Potency [4] > 20.6 µM

COc1ccc2c(C)nc(Nc3nc(C)cc(C)n3)nc2c1
inactive: activity change, negative = inhibition [1] -4.83% | activity change, negative = inhibition [2] -4.96% | activity, negative = inhibition [3] 7.03% | Potency [4] > 20.6 µM

Cc1nccn1-c1cc(C(C)C)c(C#N)c2nc3ccccc3n12
inactive: activity change, negative = inhibition [1] 0.38% | activity change, negative = inhibition [2] -0.783% | activity, negative = inhibition [3] -0.277% | Potency [4] > 20.6 µM

CCOc1nnnc2c1sc1nc(N3CCOCC3)c3c(c12)CC(C)(C)OC3
inactive: activity change, negative = inhibition [1] -7.69% | activity change, negative = inhibition [2] -17.4% | activity, negative = inhibition [3] -9.58% | Potency [4] > 20.6 µM
